SMILES strings stand for the structures. The panel holds about 83,000 compounds, 20% with a hit somewhere; the sample as a whole holds those more often.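 Cells were grown in 96-well plates and exposed to the test compound at a single concentration for 48 hours; results are reported as percent growth, with values below 10 considered active.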 Unmarked numbers belong to inactive results. Active and inactive are the calls of the source.

From PubChem BioAssay (NCI) come the findings set out here.

Test systems include RPMI-8226 leukemia; OVCAR-8 ovarian; OVCAR-5 ovarian; OVCAR-4 ovarian; SK-OV-3 ovarian; HS 578T breast; NCI/ADR-RES ovarian; T-47D breast; BT-549 breast; MDA-MB-435 melanoma; SW-620 colon; MCF7 breast; HCT-116 colon; KM12 colon; OVCAR-3 ovarian; HCC-2998 colon; IGROV1 ovarian.
Common to all, as to experiment: NCI-60 one-dose screen, 48 h (100 = growth as untreated, 0 = no growth, -100 = all killed)
What all share (conditions): 10 µM unless noted

Take `Nc1nc2ncc(CCNc3ccc(C(=O)NC(CCC(=O)O)C(=O)O)cc3)nc2c(=O)[nH]1` (centres undefined): the growth in the assay on RPMI-8226 leukemia was 112%; in the assay on OVCAR-8 ovarian, 108%; in the assay on OVCAR-5 ovarian it was 90.1%; with OVCAR-4 ovarian, 104%; in the assay with SK-OV-3 ovarian, 110%; in the assay on HS 578T breast it was 101%. Further, the growth with NCI/ADR-RES ovarian is -2.15% (active); with T-47D breast it was 115%; in the assay with BT-549 breast, 114%; in the assay on MDA-MB-435 melanoma, 112%; in the assay with SW-620 colon, 103%; with MCF7 breast it was 112%. The values for the growth in the assay on HCT-116 colon and with KM12 colon were 107% and 110%, respectively.

For `CC(=O)Nc1ccc2c(c1)Cc1c(F)c(F)c(F)c(F)c1-2`, the growth in the assay on RPMI-8226 leukemia is 22.5%; with OVCAR-8 ovarian, 79.6%; in the assay with OVCAR-5 ovarian, 44.1%; in the assay with OVCAR-4 ovarian, 85.7%; with SK-OV-3 ovarian, 113%; in the assay with OVCAR-3 ovarian, 105%. Moreover, the growth with HS 578T breast was 96.6%; in the assay on T-47D breast, 85.6%; in the assay with MDA-MB-435 melanoma, 101%; in the assay on SW-620 colon, 103%; in the assay on MCF7 breast, 86.7%; in the assay on HCT-116 colon, 86.3%. In the assay with KM12 colon, the growth was 92.8%.

Regarding `CN(C)c1nc(N)nc(Cn2c(-c3nonc3N)nc3ccccc32)n1`, the growth is 87.9% with RPMI-8226 leukemia; 91.9% in the assay on OVCAR-8 ovarian; 90.6% with OVCAR-5 ovarian; 87.8% in the assay on OVCAR-4 ovarian; 88.8% with SK-OV-3 ovarian; 98% in the assay on OVCAR-3 ovarian. The growth with HS 578T breast is 77.4%; with NCI/ADR-RES ovarian, 73.6%; in the assay on T-47D breast, 89.7%; in the assay on MDA-MB-435 melanoma, 7.85% (active); with SW-620 colon it was 52.4%; in the assay with HCT-116 colon, 71.5%. Besides, the growth in the assay on HCC-2998 colon is 82.7%; in the assay with KM12 colon, 55.4%.

In the case of `CN(C)c1ccc(/C=C\c2ccnc3ccccc23)cc1`, the growth in the assay with RPMI-8226 leukemia is -18.1% (active); with OVCAR-8 ovarian, 63.6%; in the assay on OVCAR-5 ovarian, 65%; in the assay with OVCAR-4 ovarian it was 68.2%; with SK-OV-3 ovarian, 55.2%; in the assay with HS 578T breast, 84.9%. In addition, the growth in the assay on T-47D breast is 65.4%; in the assay with BT-549 breast, -0.99% (active); in the assay with MDA-MB-435 melanoma it was 33.6%; in the assay with SW-620 colon, 87.7%; with MCF7 breast, 39.1%; in the assay with HCT-116 colon, 62.6%. In the assay with KM12 colon, the growth is 55.8%.

Regarding `COc1ccc(-c2c(N)noc2-c2cc(OC)c3c(c2)OCCO3)cc1`, the growth in the assay on RPMI-8226 leukemia is 16%; with OVCAR-8 ovarian, 24.3%; with OVCAR-5 ovarian, 36.5%; with SK-OV-3 ovarian, 8.57% (active); with IGROV1 ovarian, 24.8%; in the assay on OVCAR-3 ovarian it was -24.2% (active). For the same molecule, the growth in the assay with HS 578T breast is 25.9%; in the assay on NCI/ADR-RES ovarian, -5.69% (active); in the assay with T-47D breast, 63.7%; with BT-549 breast, 20.4%; in the assay on MDA-MB-435 melanoma it was -7.52% (active); in the assay on SW-620 colon it was 27%. For the same molecule, the growth with HCT-116 colon was 0.565% (active); with HCC-2998 colon, 18.9%; in the assay on KM12 colon, 0.643% (active).
